Rows were chosen to be rich in hits. Some 12% of all compounds tested hit in one or more screens of this group.
Pf growth 96h: Primary qHTS for delayed death inhibitors of the malarial parasite plastid, 96 hour incubation. P. falciparum luciferase reporter growth, 96 h. Potency, µM (doses to about 28.7 µM), for the others: at the highest dose activity change, negative = inhibition, usual class: inhibitors. actives 6.9% (n = 320,000); further: on the % scale 0 is the no-effect control and ±100 the full control effect
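Readout is luminescence from an integrated firefly luciferase in P. falciparum. Red cells, 2% hematocrit and 0.05% parasitemia final, were cultured with compound through two parasite generations (96 hours) at 37 C, 5% CO2.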
AmpC inh detg: qHTS Inhibitors of AmpC Beta-Lactamase (assay with detergent). Potency, µM (titrated, usually from 114 µM), for inactives: top-dose activity change, negative = inhibition, actives largely listed as inhibitors. actives 0.041% (n = 370,000). AID 485294, 2010. AmpC hydrolysis of nitrocefin, absorbance 480 nm, 0.01% Triton. P00811;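 further: 0% = no-compound wells and -100% = no-enzyme wells; nearly all actives have a fitted effect of over 25% in size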
Target sequence (P00811 whole entry, looked up): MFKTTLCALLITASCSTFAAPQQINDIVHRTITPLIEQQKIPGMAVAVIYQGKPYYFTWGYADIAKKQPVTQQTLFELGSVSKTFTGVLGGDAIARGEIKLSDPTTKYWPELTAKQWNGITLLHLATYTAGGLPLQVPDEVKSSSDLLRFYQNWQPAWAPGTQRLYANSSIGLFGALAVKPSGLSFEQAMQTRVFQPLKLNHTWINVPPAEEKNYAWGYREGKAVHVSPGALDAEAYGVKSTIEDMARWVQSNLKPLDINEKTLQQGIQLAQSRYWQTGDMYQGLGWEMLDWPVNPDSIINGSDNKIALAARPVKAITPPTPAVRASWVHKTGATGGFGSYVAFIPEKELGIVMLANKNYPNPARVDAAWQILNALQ
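20 mM phosphate pH 7.0 + 0.01% (detergent screen) or 0.0001% Triton X-100; 5.3 nM AmpC reagent; cpd preinc 15 min RT; nitrocefin (800 uM stock) to start; A480 q20 s × 4 min; Activity was normalised to no-enzyme and no-compound control wells.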
Sm TGR block: qHTS Assay for the Inhibitors of Schistosoma Mansoni Peroxiredoxins; purified TGR, DTNB reduction, TNB absorbance 405 nm; Potency, µM (titrated, usually from 114 µM), without a hit: at the top dose activity change, negative = inhibition, most hits filed as inhibitors; actives 3% (n = 360,000); further: on the % scale 0 is the no-effect control and ±100 the full control effect; nearly all actives have a fitted effect of over 60% in size
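TGR 20 nM + NADPH 100 uM (dispensed conc.), cpd preinc 15 min RT; start with NADPH (500 uM addition) then DTNB (15 mM addition). Kinetic TNB absorbance, 405 nm filter. Four-parameter Hill fit across titration.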
Pf growth 48h: Primary qHTS for delayed death inhibitors of the malarial parasite plastid, 48 hour incubation; P. falciparum luciferase growth in erythrocytes, 48 h; Potency, µM (titrated, usually from 28.7 µM), without a hit: top-dose activity change, negative = inhibition, hits mostly inhibitors; actives 5.9% (n = 310,000); AID 504832, 2011; further: on the % scale 0 is the no-effect control and ±100 the full control effect
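Compounds are pin-transferred into medium, infected erythrocytes (2% hematocrit, 0.1% parasitemia final) are added, and plates sit one parasite generation at 37 C in 5% CO2. Detection reagent is then added and luminescence measured.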
AmpC no deterg: qHTS Inhibitors of AmpC Beta-Lactamase (assay without detergent); Potency, µM (series often up to 57.1 µM), for the others: at the highest dose activity change, negative = inhibition, most hits filed as inhibitors; actives 0.52% (n = 330,000); AmpC nitrocefin hydrolysis, absorbance 480 nm, 0.0001% Triton; P00811;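 further: plate controls were no compound for no effect and no enzyme for full effect; nearly all actives have a fitted effect of over 20% in size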
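AmpC (5.3 nM in the dispensed reagent) in 20 mM phosphate pH 7.0 with 0.01% (detergent screen) or 0.0001% Triton X-100 was preincubated with compounds for 15 min at room temperature. Nitrocefin was then added from an 800 uM solution, and hydrolysis was followed at 480 nm.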
SARS PLpro yeast: qHTS of Yeast-based Assay for SARS-CoV PLP. AID 485353, 2010. Potency, µM (highest dose often 32.9 µM), without a hit: at the highest dose activity, positive = growth rescue, actives largely listed as activators. actives 0.19% (n = 330,000). S. cerevisiae expressing SARS-CoV PLpro, growth rescue; calls by dose curve; further: 0% is about no effect; nearly all actives have a fitted effect of over 55% in size
Active calls of the source: *; ? = inconclusive; nt = not tested or not shown; [ ] = another dose, or the depositor's remark. Unless noted, the call rests on the fitted dose curve; in most records, active means well fitted curve in the direction sought with a large enough effect; inconclusive means small, poorly fitted or top-dose-only effect, or another doubt; inactive means no such curve, though single readings can be large; an effect the other way counts as inactive or inconclusive. Potency means the concentration at half of the fitted maximal effect.

SMILES	Pf growth 96h	AmpC inh detg	Sm TGR block	Pf growth 48h	AmpC no deterg	SARS PLpro yeast
CN(C(=O)COC(=O)c1cnc(Cl)c(Cl)c1)C1CCCCC1	nt	nt	nt	nt	-2.4%	1.3%
COc1ccc(C(=O)OC(C)C(=O)Nc2cc(C(F)(F)F)ccc2Cl)c(OC)c1OC (centres undefined)	?	-0.1%	1.3%	-27.6%	39.7%	-0.9%
Cc1cc(N2CCCC2)ccc1NC(=O)COc1ccccc1	?	?	17.8µM*	14.7µM*	2.6%	5.6%
COc1ccc2c(c1)c(CC(=O)Nc1ccccc1OC)c(C)n2C(=O)c1ccc(Cl)cc1	5.22µM*	7.0%	-4.1%	0.0%	-31.3%	11.1%
Cc1cccc(NC(=O)Cn2cc(C(=O)c3ccco3)c3ccccc32)c1C	nt	-7.8%	1.7%	nt	nt	nt
Cc1ccccc1OCc1ccc(-c2nc(C#N)c(N3CCC(C(N)=O)CC3)o2)o1	nt	0.6%	-6.8%	nt	nt	nt
COC(=O)c1ccc(C23CC4(C2)[C@H](CN(Cc2ccc(-c5ccccc5)cc2)[C@@H]4c2ccccc2)C3c2ccccc2)cc1 (some centres undefined)	?	-5.9%	-33.0%	?	-40.8%	2.4%
COCCN(C(=O)CSc1nnc(-c2ccccc2OC)o1)c1c(N)n(CC(C)C)c(=O)[nH]c1=O	?	-0.8%	-0.1%	?	-0.4%	-3.3%
O=C(O)c1cc(-c2ccc3c(c2)OCO3)nc2ccccc12	8.28µM*	?	0.0%[11.4 µM]	nt	-10.2%	-4.4%
CNCC(=O)N1CCN(c2ncc(C(F)(F)F)cc2Cl)CC1	34.4%	-0.1%	-13.8%	?	-8.5%	-3.2%
Cc1ccc(NS(=O)(=O)c2cc(C(=O)NCc3cccnc3)ccc2C)cc1	8.28µM*	4.2%	-0.6%	-19.6%	-37.1%	-3.1%
O=C(CCCCC(=O)NCCCc1ccccc1)NCCCc1ccccc1	?	?	-15.6%	-6.1%	54.5%	-3.4%
COc1ccc(S(=O)(=O)N2CCOCC2)cc1NC(=O)CN1CCCCCC1	39.7%	-11.2%	?	-4.2%	-13.8%	-0.8%
O=C(C1=C[C@H](c2ccc(C(F)(F)F)cc2)C[C@H](OCc2ccc(CO)cc2)O1)N1CCN(Cc2ccc3c(c2)OCO3)CC1	3.7µM*	10.2%	?	?	120.6%	-2.4%
CCOC(=O)O[C@]1(C(=O)COC(=O)CC)CC[C@@H]2[C@@H]3CCC4=CC(=O)C=C[C@@]4(C)[C@H]3[C@H](O)C[C@]21C	3.1%[12.8 µM]	nt	nt	-2.4%[12.8 µM]	nt	nt
COc1ccc(-c2noc(-c3ccccc3F)n2)cc1	9.28µM*	-9.2%	12.4%	nt	-19.1%	2.5%
Cc1cccc(C(=O)Nc2sc3c(c2C(=O)O)CCCC3)c1	-14.7%	-3.1%	-12.7%	57.5%	-24.1%	-3.4%
COc1nc(Nc2nc3ccccc3c(=O)[nH]2)nc2ccc(C)cc12	?	1.8%	-1.8%	2.62µM*	-7.9%	-0.3%
N#Cc1ccc(OCC(O)CN2CCN(C(c3ccccc3)c3ccccc3)CC2)cc1 (centres undefined)	11.7µM*	1.0%	5.1%	?	41.3%	6.7%
O=C(CSc1nc(O)cc(=O)n1-c1ccccc1)NC1CCCCC1	nt	4.2%	-17.6%	2.62µM*	-32.8%	6.7%
O=C(CN1C(=O)CNC1=O)Nc1cc(Cl)cc(Cl)c1	nt	nt	nt	nt	-28.6%	-2.4%
Cc1ccc(CSCc2ccc(C(=O)NCCc3ccc(Cl)cc3)o2)cc1	nt	-1.0%	-7.8%	nt	nt	nt
CCOC(=O)c1[nH]c(C)c(/C(O)=C2\C(=O)C(=O)N(CCN(C)C)C2c2ccc(C)o2)c1C (centres undefined)	-12.5%	?	28.2µM*	2.6%	-8.2%	16.7%
Cc1cccc(C)c1NC(=O)CNC(=O)C(C)N1CCN(c2cccc(Cl)c2)CC1 (centres undefined)	-8.2%	2.8%	-2.0%	?	159.2%	1.2%
COc1cccc(CN2c3ccc(Br)cc3C(=O)CS2(=O)=O)c1	?	4.3%	5.7%	9.28µM*	?	-1.1%
SMILES	Pf growth 96h	AmpC inh detg	Sm TGR block	Pf growth 48h	AmpC no deterg	SARS PLpro yeast
Cc1ccc(C(=O)OCC(=O)NNC(=O)COc2ccc(Cl)cc2)c(O)c1	33.1%	-14.0%	-1.8%	-16.8%	-19.4%	-5.1%
COc1ccc([C@@H]2[C@@H]3C(=O)N(C(C)(C)C)C(=O)[C@@H]3[C@]3(Cc4ccccc4)C(=O)N(c4cccc(F)c4)C(=O)N23)cc1	9.28µM*	-12.3%	-3.5%	?	96.1%	2.2%
COc1ccc(-c2nnc(C3CCN(C(=O)c4ccccc4F)CC3)o2)cc1	nt	-6.5%	-0.3%	nt	nt	nt
Cc1oc(C(=O)O)cc1CSCc1cc(C(=O)O)c(C)o1	11.0%	2.4%	44.7µM*	13.0%	2.9%	7.8%
Cc1ccc(N/N=C(/Sc2nnnn2-c2ccccc2)C(=O)c2ccccc2)cc1	-11.2%	35.5µM*	-2.1%	-5.8%	3.98µM*	2.2%
O=C(Cn1c(C(=O)OCCO)cc2ccccc21)c1ccccc1	?	-9.3%	-26.5%	-4.5%	-17.9%	-1.5%
COc1ccccc1CNC(=O)c1cc(-c2ccccc2C)nn1CC1CC(c2cccnc2)=NO1 (centres undefined)	4.65µM*	-7.2%	-12.5%	?	62.4%	-0.1%
CCCCOc1ccc(OCCNC(=O)c2ccco2)cc1	?	5.1%	5.3%	9.28µM*	11.0%	-2.5%
O=C(Cc1cccs1)Nc1ccc(F)c(S(=O)(=O)N2CCOCC2)c1	6.57µM*	-6.5%	0.7%	?	-35.7%	2.1%
Cc1cccc(C)c1OCCCCN1CCNCC1	24.7%	0.3%	-19.4%	?	-3.4%	-4.0%
COc1ccc2c(c1)[C@H]1[C@H](CO2)[C@H](c2ccccc2)[C@]2(C)C(=O)N[C@@H](C)C(=O)N12	?	-0.2%	-19.7%	-4.7%	-0.8%	-5.2%
COc1cc(C#N)ccc1OCC(=O)Nc1cccc(S(=O)(=O)N2CCCC2)c1	8.28µM*	-4.3%	6.8%	9.28µM*	-9.2%	8.1%
CS(=O)(=O)Cc1ccc(C(=O)N2CCCC2c2cccs2)cc1 (centres undefined)	12.7%	?	-9.1%	24.3%	16.9%	-1.0%
O=C(COc1cc(F)ccc1[N+](=O)[O-])Nc1ccc(N2CCCCC2)cc1	0.0%	?	-10.8%	?	0.8%	nt
O=C(CCCN1C(=O)/C(=C/c2ccc(F)cc2)SC1=S)NCCCn1ccnc1	9.28µM*	0.5%	-17.2%	?	126.8%	-2.1%

Screening data as filed in PubChem BioAssay.
